Sampled rows, rich in hits. Any-hit rate of the full collection: about 4.2%.
tim23-1 inh: growth inhibitors of tim23-1 mutant yeast | S. cerevisiae tim23-1 growth, BacTiter-Glo luminescence, 24 h | inhibition, % at 20 µM | 330,000 tested, 1.3% active;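 active = growth inhibition of the mutant yeast at or above 50%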;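 also: temperature-sensitive mutant grown at 25 °C; plate controls were DMSO-treated mutant yeast for no effect and medium wells lacking yeast for full effect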
V-ATPase pH: alters yeast V-ATPase proton transport. S. cerevisiae, pHLuorin cytosolic pH fluorescence. response, % at 10 µM. 350,000 tested, 0.37% active; in the data active = response mostly above about 7.3%, no sharp cut-off; inactive = mostly below about 5.4%; also: actives read high
NLRP3 yeast inh: NALP3 inhibition in yeast. Yeast reconstituted NLRP3/ASC/caspase-1, beta-gal luminescence, 24 h. inhibition, % at 10 µM. 330,000 tested, 0.39% active;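 active = inhibition of 50% or more; inactive = inhibition below 50%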;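 also: plate controls were induced DMSO wells for no effect and uninduced yeast grown without galactose for full effect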
TIM10 inh: inhibits growth of TIM10 yeast strain; S. cerevisiae TIM10 strain growth, BacTiter-Glo luminescence, 24 h; inhibition, % at 10 µM; 330,000 tested, 1.4% active; AID 463195;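 active = inhibition of 40% or more at the single tested concentration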;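 also: wild-type TIM10 isogenic control strain grown at permissive 25 °C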
NALP1 inh: blocks the NALP1 inflammasome reconstituted in yeast | inhibition, % at 10 µM | S. cerevisiae NALP1/ASC/caspase-1 growth, X-gal OD620, 72 h | 280,000 tested, 0.61% active | AID 2071; in the data active = inhibition mostly above about 24%, no sharp cut-off; inactive = mostly below about 32%
tim10-1 inh: tim10-1 yeast growth inhibition. 330,000 tested, 2.2% active. AID 463190. S. cerevisiae tim10-1 ts strain growth, BacTiter-Glo, 24 h. inhibition, % at 20 µM;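 active = inhibition of at least 40%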;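 also: mutant grown at 25 °C; 0% = DMSO wells with yeast and 100% = wells holding no yeast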
Active calls of the source: *; / = not tested or not shown.

SMILES | tim23-1 inh | V-ATPase pH | NLRP3 yeast inh | TIM10 inh | NALP1 inh | tim10-1 inh
CCn1c(NCc2ccco2)nc2ccccc21 | 7.0 | 0.8 | -2.4 | -3.7 | 23.9* | 16.5
O=C(CSc1nc2ccccc2c(=O)n1CCCN1CCOCC1)NC12CC3CC(CC(C3)C1)C2 | 20.6 | -2.9 | 9.9 | 8.0 | 34.5* | 20.2
C[C@@H]1CN([C@@H](C)CO)C(=O)c2cccc(NS(C)(=O)=O)c2O[C@H]1CN(C)CC1CCCCC1 | 3.0 | -2.9 | 15.9 | -2.9 | / | 1.8
O=C(/C(=C/O)N=Nc1cccc(C(F)(F)F)c1)c1ccccc1 | 28.9 | 1.1 | 15.6 | 28.0 | 0.0 | 24.2
N#Cc1nc2ccccc2n1OCc1ccccc1 | / | 1.4 | / | / | / | /
Cc1ccc(NC(=O)CN(C)C(=O)COc2cccc3cccnc23)cc1 | 5.2 | 3.2 | 5.2 | 5.1 | 63.8* | 10.8
CCCc1cc(=O)oc2cc(OCC(=O)N(C)C)c(Cl)cc12 | -2.1 | 26.0* | 3.4 | -0.7 | -18.0 | -0.6
CCc1ccc(NCCC(=O)c2ccc(Br)cc2)cc1 | -3.5 | 14.8* | 16.5 | -24.1 | 20.2 | 3.6
COc1ccc(CN2CCOCCOCCOCC2)cc1 | 5.8 | 14.5* | -4.4 | -17.5 | 3.3 | -12.8
O=C(CSc1ccc(-c2ccccn2)nn1)N1CCCC1 | 14.2 | 3.4 | 2.0 | -13.5 | -18.6 | 4.0
COC(=O)c1cc(NC(=O)c2ccccc2)c(=O)oc1C/C=N\OCc1ccc(Cl)cc1Cl | 29.6 | 2.8 | 19.9 | 14.8 | 42.5* | 31.6
Cc1ccc(Cl)cc1NC(=O)COC(=O)CC1CCCCC1 | 34.6 | 5.6 | 22.8 | 0.3 | / | 5.9
COc1ccc([N+](=O)[O-])cc1N(CC(O)CN1CCCCC1)S(=O)(=O)c1ccccc1 (configuration not stated) | -7.2 | -0.1 | 21.1 | 10.9 | 24.7* | 3.6
Cc1cccc(C(=O)NNC(=O)C2CC2)c1 | 2.8 | 4.0 | 11.0 | -8.4 | 31.4* | 3.0
O=C(O)CN1CCc2ccccc2C1 | 8.1 | -2.0 | -16.3 | -10.6 | 31.8* | 1.2
Cc1cc(C)c2c(ccc3ccccc32)n1 | / | -83.0 | / | / | / | /
O=S(=O)(Cc1ccccc1)N1CCn2c(nc3ccccc32)C1 | 3.2 | 1.5 | 5.2 | -2.0 | 40.8* | -1.7
CCCCn1nnc(NC(=O)c2ccc(-c3ccccc3)cc2)n1 | 10.9 | 1.2 | -9.7 | -1.7 | 43.8 | -5.7
Cc1cc(NS(=O)(=O)c2ccc(NC(=O)c3ccc([N+](=O)[O-])cc3)cc2)nc(C)n1 | / | 2.6 | / | / | / | /
O=C(CCN1C(=O)/C(=C/c2ccccc2Cl)SC1=S)NCCc1ccc(O)cc1 | 8.6 | 0.2 | 12.7 | -12.6 | 15.9 | 22.6
CCOC(=O)C1CCCN(C(=O)c2sc3nc(-c4ccccc4)cn3c2C)C1 (configuration not stated) | 30.4 | 0.3 | -5.4 | 22.3 | 3.0 | 7.1
COc1ccc(CCNC(=O)COc2ccc(N(C)S(=O)(=O)c3ccc(Cl)cc3)cc2)cc1 | / | -0.8 | / | / | 25.7* | /
O=C(CCN1C(=O)/C(=C/c2ccccc2Cl)SC1=S)NN1CCOCC1 | 12.0 | -1.0 | 10.7 | 15.0 | 19.7 | 17.7
Cc1cc(C)c(S(=O)(=O)N2CCC(C(=O)NCc3ccncc3)CC2)c(C)c1 | 0.0 | -0.5 | 12.0 | 16.8 | 23.7 | 0.2
NC(=O)CN1C(=O)NC2(CCCc3ccccc32)C1=O (configuration not stated) | -8.9 | 2.3 | 14.7 | -4.9 | 44.9* | -12.6
SMILES | tim23-1 inh | V-ATPase pH | NLRP3 yeast inh | TIM10 inh | NALP1 inh | tim10-1 inh
CCc1noc(C)c1C(=O)NNC(=O)COc1ccc(Br)cc1 | -8.5 | 4.4 | 15.3 | -12.3 | 17.1 | -14.6
CCC1Oc2ccc(C)cc2N(CC(=O)NCc2cccs2)C1=O (configuration not stated) | 16.1 | 2.5 | 12.3 | 8.4 | -2.0 | 6.1
COc1ccc(-c2coc3cc(O[C@@H]4O[C@H](CO)[C@@H](O)[C@H](O)[C@H]4O)ccc3c2=O)cc1 | -0.1 | 8.8 | 11.9 | -0.8 | / | -5.5
COCCCNC(=O)Cn1c(=O)oc2cc(S(=O)(=O)N3CC(C)CC(C)C3)ccc21 (configuration not stated) | -5.4 | 20.4* | 11.8 | -8.6 | 14.7 | 2.4
CN1CCN(c2ccc(S(=O)(=O)N3CCOCC3)cc2NC(=O)COc2ccc(C#N)cc2)CC1 | / | 4.5 | / | / | / | /
NC(=O)Cn1c(=O)n(CCC(=O)Nc2ccc(F)cc2)c(=O)c2sccc21 | 1.9 | 3.0 | -0.1 | 7.2 | 11.8 | -2.4
O=C(Nc1ccncc1)Nc1ccc(Cl)cc1Cl | 7.7 | -1.2 | 22.5 | -46.7 | 30.4* | 0.3
Cc1ccsc1/C=C1/NC(=O)N(Cc2ccc(F)cc2)C1=O | -9.6 | 1.7 | 8.8 | -1.1 | 33.5* | 12.4
N#Cc1ccsc1NC(=O)C1CCN(C(=O)c2ccc(Cl)cc2)CC1 | 20.8 | 1.2 | 6.5 | 10.1 | / | 24.5
CCCCCOC(=O)C1=C(C)NC(=O)NC1c1ccc(N(C)C)cc1 (configuration not stated) | 15.3 | 2.4 | 16.2 | 2.3 | 2.9 | 13.9
COC(=O)Cc1ccc(NC(=S)NCCO)cc1 | -5.0 | -3.0 | 15.5 | 9.3 | / | 20.6
CC1=CC(=O)C=C(C)C1=NOS(=O)(=O)c1ccccc1 | / | 3.6 | / | / | 104.3* | /
O=C(c1ccc2c(c1)CCN2S(=O)(=O)c1ccccc1)N1CCN(c2ccc(F)cc2)CC1 | 24.3 | 14.3* | 5.4 | 19.4 | 0.8 | 18.9
COc1ccc(CN2CCN(CC(O)Cn3c4ccccc4c4ccccc43)CC2)cc1 (configuration not stated) | -59.8 | -3.7 | 37.8 | -21.1 | 61.7* | -18.0
CC1=NN(c2ccccc2)C(=O)C1N=Nc1cccc(O)c1 (configuration not stated) | 39.9 | 4.1 | 40.1 | -10.3 | 31.8* | 0.1
O=c1[nH]c2cccnc2n1Cc1ccccc1 | -6.5 | / | 7.4 | -6.4 | 41.2* | 0.5
Cc1nn(Cc2ccccc2)c2c1C(c1cccnc1)C(C#N)=C(N)O2 (configuration not stated) | 33.4 | -1.2 | -2.7 | 17.8 | 41.3* | 18.8
COc1cccc(C2=NC(C)(C)NC(c3ccccc3O)C2)c1 (configuration not stated) | 32.6 | -4.5 | 21.6 | 26.9 | 16.3* | 30.0
COCCN(Cc1cc2cc(C)ccc2n2nnnc12)C(=S)Nc1ccccc1C | 7.8 | 2.6 | 22.7 | 15.1 | 23.6* | 22.5
O=C(Nc1ccc(NC(=O)C2CC2)cc1)c1cccs1 | 28.8 | 3.4 | 6.5 | 14.8 | 17.1 | -13.8
CC(=O)Nc1cc(NC(C)=O)ncn1 | 13.8 | -1.4 | 15.9 | -3.5 | 15.5 | 31.7
CCOC(=O)CCNC(=O)N1CCCC(N(C)CCc2ccc(OC)c(OC)c2)C1 (configuration not stated) | 12.1 | 2.3 | 21.5 | -11.0 | 15.4 | 6.1

Screening data (PubChem)
